Results as given in PubChem BioAssay (Tox21).
Inconclusive results are not listed. Activity calls are given as the source filed them. Calls come from the whole dose curve; as a rule, active = well fitted curve in the direction sought with a large enough effect in the repeat runs; inconclusive = weak or mixed curves; inactive = no such curve, though single readings can be large; an effect the other way counts as inactive or inconclusive.

Experiments:
[1] = target: Nuclear receptor subfamily 1 group I member 2 (Homo sapiens) (UniProt O75469); experiment: Human pregnane X receptor (PXR) small molecule agonists, qHTS assay (AID 1346982); note: nearly all actives have a fitted effect of over 35% in size; note: potency is the fitted concentration of half-maximal effect
How it was run: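 Luciferase signal from ONE-Glo (30 min, room temperature) measured activation of hPXR-driven CYP3A4 reporter expression in PXR-Luc HepG2 cells treated with compounds for 24 hr at 37 C.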

[2] = target: Cytochrome P450 2D6 (Homo sapiens) (UniProt P10635); experiment: Cytochrome P450 Family 2 Subfamily D Member 6 (CYP2D6) small molecule antagonists: luciferase reporter qHTS assay (AID 1671196); note: nearly all actives have a fitted effect of over 50% in size; note: potency is the fitted concentration of half-maximal effect; for activity change, negative = inhibition: series mostly up to about 120 µM
How it was run: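 Read-out is luminescence from luciferin formed by CYP2D6 turnover of a proluciferin substrate, recorded as relative luminescence units. Reactions ran 1 h at room temperature after NADPH regeneration solution was added.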

[3] = target: Cytochrome P450 2C9 (Homo sapiens) (UniProt P11712); experiment: Cytochrome P450 Family 2 Subfamily C Member 9 (CYP2C9) small molecule antagonists: luciferase reporter qHTS assay (AID 1671198); note: series mostly up to about 120 µM; nearly all actives have a fitted effect of over 50% in size
How it was run: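 Enzyme-substrate mix preincubated with compound 10 min at room temperature; reaction started with NADPH regeneration solution, 1 h 37C. Luminescent luciferin product read after 20 min detection reagent.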

[4] = target: Cytochrome P450 1A2 (Homo sapiens) (UniProt P05177); experiment: Cytochrome P450 Family 1 Subfamily A Member 2 (CYP1A2) small molecule antagonists: luciferase reporter qHTS assay (AID 1671199); note: nearly all actives have a fitted effect of over 50% in size; note: potency is the fitted concentration of half-maximal effect; for activity change, negative = inhibition: series mostly up to about 120 µM
How it was run: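 P450-Glo CYP1A2, 1536-well qHTS: enzyme/proluciferin substrate + cpd (DMSO), 10 min RT; NADPH regen, 1 h RT; detection reagent, 20 min; luminescence, RLU.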

[5] = target: Voltage-gated inwardly rectifying potassium channel KCNH2 (Homo sapiens) (UniProt Q12809); experiment: Human Ether-a-go-go-Related Gene (hERG) channel small molecule antagonists: fluorescence cell-based qHTS assay (AID 1671200);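 note: hERG-expressing U2OS cells given a thallium stimulus after FluxOR II dye loading; series mostly up to about 77 µM; nearly all actives have a fitted effect of over 50% in size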
How it was run: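 First, 1000 cells per well are seeded and cultured overnight at 37 C. Next, FluxOR II dye is loaded for 1 h at room temperature, protected from light. After 10 more minutes, stimulus is added and fluorescence is read.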

[6] = target: Cytochrome P450 2C19 (Homo sapiens) (UniProt P33261); experiment: Cytochrome P450 Family 2 Subfamily C Member 19 (CYP2C19) small molecule antagonists: luciferase reporter qHTS assay (AID 1671197); note: nearly all actives have a fitted effect of over 65% in size; note: potency is the fitted concentration of half-maximal effect; for activity change, negative = inhibition: series mostly up to about 120 µM
How it was run: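 Relative luminescence units recorded 20 min after the detection reagent stopped a 1 h, 37C CYP2C19 reaction on proluciferin substrate, which was started by NADPH regeneration following 10 min room-temperature compound preincubation; ketoconazole positive control.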

[7] = target: Cytochrome P450 3A4 (Homo sapiens) (UniProt P08684); experiment: Cytochrome P450 Family 3 Subfamily A Member 4 (CYP3A4) small molecule antagonists: luciferase reporter qHTS assay (AID 1671201); note: nearly all actives have a fitted effect of over 50% in size; note: potency is the fitted concentration of half-maximal effect; for activity change, negative = inhibition: series mostly up to about 120 µM
How it was run: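 Enzyme and proluciferin substrate are mixed with test chemicals for 10 min, then NADPH regeneration system drives turnover for 1 h at room temperature. A detection reagent halts the reaction; luminescence after 20 min gives relative activity.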
% is set by controls: 0 for no effect and ±100 for the full control effect.

Chain of Nuclear receptor subfamily 1 group I member 2 (Homo sapiens) (O75469 whole entry, looked up): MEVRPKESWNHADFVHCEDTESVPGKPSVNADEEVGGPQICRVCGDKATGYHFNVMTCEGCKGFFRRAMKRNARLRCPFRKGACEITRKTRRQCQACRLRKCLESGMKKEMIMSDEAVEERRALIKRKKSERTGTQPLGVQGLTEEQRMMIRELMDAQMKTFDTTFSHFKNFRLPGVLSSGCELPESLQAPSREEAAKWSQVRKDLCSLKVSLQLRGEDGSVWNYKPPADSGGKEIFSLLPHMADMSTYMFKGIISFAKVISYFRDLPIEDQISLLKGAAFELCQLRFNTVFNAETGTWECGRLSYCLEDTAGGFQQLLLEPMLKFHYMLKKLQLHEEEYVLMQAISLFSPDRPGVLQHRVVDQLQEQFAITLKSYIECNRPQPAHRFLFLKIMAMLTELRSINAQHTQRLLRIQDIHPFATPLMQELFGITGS
Chain of Cytochrome P450 3A4 (Homo sapiens) (P08684 whole entry, looked up): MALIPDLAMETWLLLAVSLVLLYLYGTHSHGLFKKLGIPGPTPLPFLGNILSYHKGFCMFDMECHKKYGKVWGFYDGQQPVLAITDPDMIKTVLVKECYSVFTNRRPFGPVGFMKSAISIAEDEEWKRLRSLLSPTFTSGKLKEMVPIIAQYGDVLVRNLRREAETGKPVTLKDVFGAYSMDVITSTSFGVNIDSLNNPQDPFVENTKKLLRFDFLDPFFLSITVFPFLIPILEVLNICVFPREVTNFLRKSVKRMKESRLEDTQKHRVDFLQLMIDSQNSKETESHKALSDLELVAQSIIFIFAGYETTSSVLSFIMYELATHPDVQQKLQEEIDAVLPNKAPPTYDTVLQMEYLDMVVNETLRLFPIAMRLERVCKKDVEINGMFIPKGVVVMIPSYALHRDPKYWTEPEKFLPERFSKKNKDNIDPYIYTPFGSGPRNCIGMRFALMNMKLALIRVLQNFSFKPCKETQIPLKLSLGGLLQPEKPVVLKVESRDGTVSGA
Chain of Voltage-gated inwardly rectifying potassium channel KCNH2 (Homo sapiens) (Q12809 whole entry, looked up): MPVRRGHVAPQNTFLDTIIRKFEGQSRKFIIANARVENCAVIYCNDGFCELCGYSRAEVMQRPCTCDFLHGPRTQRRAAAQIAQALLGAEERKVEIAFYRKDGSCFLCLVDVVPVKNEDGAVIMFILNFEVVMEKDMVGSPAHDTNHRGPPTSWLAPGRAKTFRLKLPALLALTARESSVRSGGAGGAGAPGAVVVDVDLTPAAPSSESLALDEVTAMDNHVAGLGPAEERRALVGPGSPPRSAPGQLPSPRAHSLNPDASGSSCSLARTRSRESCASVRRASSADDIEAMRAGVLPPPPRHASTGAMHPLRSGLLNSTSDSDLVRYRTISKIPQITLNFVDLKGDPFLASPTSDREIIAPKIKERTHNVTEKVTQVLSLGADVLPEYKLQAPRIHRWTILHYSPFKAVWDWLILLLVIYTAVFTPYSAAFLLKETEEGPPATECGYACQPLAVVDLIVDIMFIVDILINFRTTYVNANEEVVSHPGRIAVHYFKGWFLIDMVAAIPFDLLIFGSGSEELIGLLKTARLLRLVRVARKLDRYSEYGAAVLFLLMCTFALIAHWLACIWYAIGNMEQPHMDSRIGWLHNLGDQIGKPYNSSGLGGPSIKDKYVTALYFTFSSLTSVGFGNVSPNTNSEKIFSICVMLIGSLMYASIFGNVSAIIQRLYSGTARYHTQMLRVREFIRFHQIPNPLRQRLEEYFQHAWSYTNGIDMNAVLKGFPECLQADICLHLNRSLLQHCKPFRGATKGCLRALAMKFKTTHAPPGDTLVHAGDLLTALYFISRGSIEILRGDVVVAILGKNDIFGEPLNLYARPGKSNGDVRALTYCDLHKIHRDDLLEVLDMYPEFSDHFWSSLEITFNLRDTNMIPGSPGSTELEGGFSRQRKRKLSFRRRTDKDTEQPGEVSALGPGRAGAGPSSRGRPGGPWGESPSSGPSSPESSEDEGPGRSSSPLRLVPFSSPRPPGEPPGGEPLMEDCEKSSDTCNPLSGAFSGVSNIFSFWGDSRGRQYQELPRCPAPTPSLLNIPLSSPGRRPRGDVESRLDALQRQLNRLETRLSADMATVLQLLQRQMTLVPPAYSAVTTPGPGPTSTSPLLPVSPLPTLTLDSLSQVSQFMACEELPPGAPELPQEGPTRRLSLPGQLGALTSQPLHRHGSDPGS
Chain of Cytochrome P450 2D6 (Homo sapiens) (P10635 whole entry, looked up): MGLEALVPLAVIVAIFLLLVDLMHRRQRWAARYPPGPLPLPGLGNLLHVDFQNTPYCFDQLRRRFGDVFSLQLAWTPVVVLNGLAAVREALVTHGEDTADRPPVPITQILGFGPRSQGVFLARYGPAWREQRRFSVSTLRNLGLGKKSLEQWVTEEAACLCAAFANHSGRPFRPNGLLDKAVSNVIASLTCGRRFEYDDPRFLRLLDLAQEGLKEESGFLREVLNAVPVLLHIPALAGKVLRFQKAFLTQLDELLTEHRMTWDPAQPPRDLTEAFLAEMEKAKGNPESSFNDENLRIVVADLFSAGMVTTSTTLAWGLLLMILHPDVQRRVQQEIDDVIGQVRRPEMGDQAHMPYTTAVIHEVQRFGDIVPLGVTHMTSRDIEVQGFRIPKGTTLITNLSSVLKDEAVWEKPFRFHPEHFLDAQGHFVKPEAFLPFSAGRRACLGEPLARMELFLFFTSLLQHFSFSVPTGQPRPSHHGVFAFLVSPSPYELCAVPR
Chain of Cytochrome P450 2C9 (Homo sapiens) (P11712 whole entry, looked up): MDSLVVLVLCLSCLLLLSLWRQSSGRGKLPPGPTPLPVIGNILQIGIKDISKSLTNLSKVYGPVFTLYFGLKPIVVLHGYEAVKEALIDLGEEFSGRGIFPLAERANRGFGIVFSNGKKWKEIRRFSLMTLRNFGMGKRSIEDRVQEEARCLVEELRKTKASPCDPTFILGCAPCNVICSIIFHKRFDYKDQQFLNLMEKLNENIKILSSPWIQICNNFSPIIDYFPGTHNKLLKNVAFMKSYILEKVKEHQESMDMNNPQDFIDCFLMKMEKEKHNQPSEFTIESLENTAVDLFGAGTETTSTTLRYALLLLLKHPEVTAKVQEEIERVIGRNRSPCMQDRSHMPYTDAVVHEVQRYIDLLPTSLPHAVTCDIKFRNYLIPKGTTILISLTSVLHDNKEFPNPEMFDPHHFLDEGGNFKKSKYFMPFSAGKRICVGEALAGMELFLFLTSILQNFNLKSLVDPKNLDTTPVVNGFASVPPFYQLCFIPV
Chain of Cytochrome P450 1A2 (Homo sapiens) (P05177 whole entry, looked up): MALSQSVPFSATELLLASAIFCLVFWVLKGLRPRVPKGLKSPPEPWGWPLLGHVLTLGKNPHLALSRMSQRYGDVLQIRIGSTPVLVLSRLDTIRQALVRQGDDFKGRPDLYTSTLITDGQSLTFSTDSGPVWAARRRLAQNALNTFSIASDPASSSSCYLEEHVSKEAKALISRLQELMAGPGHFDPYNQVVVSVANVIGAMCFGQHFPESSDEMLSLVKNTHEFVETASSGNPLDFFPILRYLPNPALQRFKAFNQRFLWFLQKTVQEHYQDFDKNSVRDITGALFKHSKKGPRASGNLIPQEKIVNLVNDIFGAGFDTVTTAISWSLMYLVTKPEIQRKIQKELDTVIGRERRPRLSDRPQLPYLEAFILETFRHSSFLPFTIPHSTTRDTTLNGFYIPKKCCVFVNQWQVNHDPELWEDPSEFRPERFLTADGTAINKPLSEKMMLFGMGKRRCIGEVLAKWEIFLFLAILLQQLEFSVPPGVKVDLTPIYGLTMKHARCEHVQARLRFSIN
Chain of Cytochrome P450 2C19 (Homo sapiens) (P33261 whole entry, looked up): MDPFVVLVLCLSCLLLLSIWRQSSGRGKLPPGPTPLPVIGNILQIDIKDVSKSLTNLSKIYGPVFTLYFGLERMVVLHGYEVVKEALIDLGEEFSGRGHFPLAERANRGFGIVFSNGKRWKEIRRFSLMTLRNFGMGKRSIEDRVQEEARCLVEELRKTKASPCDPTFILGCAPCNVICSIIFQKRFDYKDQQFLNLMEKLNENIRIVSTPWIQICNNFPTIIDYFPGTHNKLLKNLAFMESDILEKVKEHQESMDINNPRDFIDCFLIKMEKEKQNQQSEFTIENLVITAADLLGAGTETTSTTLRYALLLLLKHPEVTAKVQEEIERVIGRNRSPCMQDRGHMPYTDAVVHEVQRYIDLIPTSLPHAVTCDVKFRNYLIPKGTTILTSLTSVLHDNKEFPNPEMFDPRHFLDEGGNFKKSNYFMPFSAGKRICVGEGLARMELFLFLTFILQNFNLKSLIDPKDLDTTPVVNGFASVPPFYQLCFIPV

COc1nc(N)nc2nc[nH]c12
active: Potency [2] 10 µM | Potency [4] 17.9 µM
inactive: Potency [1] | Potency [3] | Potency [5]

CCCCCCC1(C)CCC(=O)O1 (stereo not given)
inactive: Potency [1] | Potency [2] | Potency [6] | Potency [5] | Potency [7]

O=C1CCCCO1
inactive: Potency [1] | Potency [2] | Potency [6] | Potency [7]

CCc1occc(=O)c1O
inactive: Potency [1] | Potency [2] | Potency [6] | Potency [4] | Potency [5] | Potency [7]

COc1cc2c(cc1OC)CN(C(=O)[C@H](C)N[C@@H](CCc1ccccc1)C(=O)O)[C@H](C(=O)O)C2
inactive: Potency [1] | Potency [2] | Potency [6] | Potency [4] | Potency [5] | Potency [7]

COc1cc(/C=C/C(N)=O)cc(OC)c1OC
inactive: Potency [1] | Potency [2] | Potency [3] | Potency [5] | Potency [7]
active: Potency [4] 21.9 µM

CCCC(=O)OC/C=C(\C)CCC=C(C)C
inactive: Potency [1] | Potency [2] | Potency [6] | Potency [7]

CCCCCC/C=C/C(=O)OC
inactive: Potency [1] | Potency [2] | Potency [3] | Potency [4] | Potency [5] | Potency [7]

Nc1nnnn1-c1ccccc1
inactive: Potency [1] | Potency [2] | Potency [6] | Potency [5] | Potency [7]

CCCCOCC(C)O (stereo not given)
inactive: Potency [1] | Potency [2] | Potency [6] | Potency [4] | Potency [5] | Potency [7]

O=C[O][Al]([O]C=O)[O]C=O
inactive: Potency [1] | Potency [2] | Potency [6] | Potency [4] | Potency [7]

Cc1ccc(C(=O)O)cc1[N+](=O)[O-]
inactive: Potency [1] | Potency [2] | Potency [6] | Potency [7]

CC(C)Nc1ccccc1
inactive: Potency [1] | Potency [2] | Potency [6] | Potency [5] | Potency [7]

CCN1CCCC1CN (stereo not given)
inactive: Potency [1] | Potency [2] | Potency [3] | Potency [4] | Potency [5] | Potency [7]

CC(=O)C(C)O (stereo not given)
inactive: Potency [1] | Potency [2] | Potency [6] | Potency [4] | Potency [5] | Potency [7]

COc1cc(OC)nc(O[C@H](C(=O)O)C(OC)(c2ccccc2)c2ccccc2)n1
inactive: Potency [1] | Potency [2] | Potency [6] | Potency [4] | Potency [5] | Potency [7]

CC1(C)CC(OC(=O)CCCCCCCCC(=O)OC2CC(C)(C)NC(C)(C)C2)CC(C)(C)N1
inactive: activation [1] 26.4% [at 19 µM] | activity change, negative = inhibition [2] -17.8% [at 23.6 µM] | activity change, negative = inhibition [3] -10.9% [at 23.6 µM] | activity change, negative = inhibition [4] -5.32% [at 23.6 µM]

CCCCCC(C)O (stereo not given)
inactive: Potency [1] | Potency [2] | Potency [3] | Potency [4] | Potency [5] | Potency [7]

OCC1CCC(CO)CC1 (stereo not given)
inactive: Potency [1] | Potency [2] | Potency [3] | Potency [4] | Potency [5] | Potency [7]

CC(=O)O[Si](C)(OC(C)=O)OC(C)=O
active: Potency [7] 5.15 µM
inactive: Potency [1] | Potency [2] | Potency [3] | Potency [4] | Potency [5]

OC1OCCOC1O (stereo not given)
active: Potency [4] 35.6 µM
inactive: Potency [1] | Potency [2] | Potency [3] | Potency [5] | Potency [7]

COC(=O)/C=C\C(=O)O
inactive: Potency [1] | Potency [2] | Potency [6] | Potency [4] | Potency [5] | Potency [7]

c1ccc(-c2nn[nH]n2)cc1
inactive: Potency [1] | Potency [2] | Potency [6] | Potency [7]

COC(=O)CCCCC(CCSS/C(CCO)=C(\C)N(C=O)Cc1cnc(C)nc1N)SC(C)=O (stereo not given)
inactive: Potency [1] | Potency [2] | Potency [3] | Potency [4] | Potency [5]

C=CCCCCCCCCC(=O)OCCCC
inactive: Potency [1] | Potency [2] | Potency [5] | Potency [7]
active: Potency [6] 56.4 µM

CC(C)C1OCCN1CCOC(=O)NCCCCCCNC(=O)OCCN1CCOC1C(C)C (stereo not given)
active: Potency [1] 34.4 µM | Potency [2] 63.3 µM | Potency [7] 10 µM
inactive: Potency [3] | Potency [4] | Potency [5]

CC1=NN(c2ccc(S(=O)(=O)O)cc2)C(=O)C1
active: Potency [6] 79.6 µM
inactive: Potency [1] | Potency [2] | Potency [4] | Potency [5] | Potency [7]

C=CCCCCCCCC
inactive: Potency [1] | Potency [2] | Potency [6] | Potency [5] | Potency [7]

C[C@@H](O)C(=O)O
inactive: Potency [1] | Potency [2] | Potency [4] | Potency [5] | Potency [7]

CC(=O)CCc1ccc(OC(C)=O)cc1
inactive: Potency [1] | Potency [2] | Potency [5] | Potency [7]
active: Potency [4] 31.7 µM

CCCCCCCCCCCCCCCCCC#N
inactive: Potency [1] | Potency [2] | Potency [4] | Potency [5] | Potency [7]
